CIT2 TOR yeast = modulators of TOR pathway CIT2-GFP in S. cerevisiae | S. cerevisiae CIT2-GFP strain, flow cytometry, 3 h; 100 means same as DMSO wells | hit rate 0.065% among 320,000 | GFP response vs DMSO, % at 10 µM;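 active = GFP response relative to DMSO above a set limit, near the screen mean plus 3 SD, cut at about 150% in these data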;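 also: ratio of well median GFP fluorescence to mean of DMSO wells on the plate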
LAP4 TOR yeast = yeast TOR pathway LAP4-GFP modulation. hit rate 0.34% among 320,000. GFP response vs DMSO, % at 10 µM. AID 2023. S. cerevisiae LAP4-GFP multiplex, flow cytometry GFP, 3 h; median GFP as percent of DMSO wells;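 active = GFP response vs DMSO above a set limit, about the screen mean plus 3 SD, cut at about 150% in these data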
MEP2 TOR yeast = alters MEP2-GFP fluorescence in TOR pathway yeast screen; S. cerevisiae MEP2-GFP strain, flow cytometry GFP, 3 h; 100% = DMSO control level; GFP response vs DMSO, % at 10 µM; hit rate 0.51% among 330,000;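 active = GFP response versus DMSO above a set limit, roughly screen mean plus 3 SD, cut at about 180% in these data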;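 also: median GFP fluorescence of the barcode-gated MEP2-GFP cells per well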
VLA-4 inh = inhibition in a human VLA-4 binding assay | VLA-4 expressing cells, ligand binding flow cytometry | P13612 | inhibition, % (about 7 µM as worked out from the volumes in the protocol) | hit rate 0.2% among 330,000 | AID 2557; in the data active = inhibition above about 50%
Target sequence (P13612 whole entry, looked up): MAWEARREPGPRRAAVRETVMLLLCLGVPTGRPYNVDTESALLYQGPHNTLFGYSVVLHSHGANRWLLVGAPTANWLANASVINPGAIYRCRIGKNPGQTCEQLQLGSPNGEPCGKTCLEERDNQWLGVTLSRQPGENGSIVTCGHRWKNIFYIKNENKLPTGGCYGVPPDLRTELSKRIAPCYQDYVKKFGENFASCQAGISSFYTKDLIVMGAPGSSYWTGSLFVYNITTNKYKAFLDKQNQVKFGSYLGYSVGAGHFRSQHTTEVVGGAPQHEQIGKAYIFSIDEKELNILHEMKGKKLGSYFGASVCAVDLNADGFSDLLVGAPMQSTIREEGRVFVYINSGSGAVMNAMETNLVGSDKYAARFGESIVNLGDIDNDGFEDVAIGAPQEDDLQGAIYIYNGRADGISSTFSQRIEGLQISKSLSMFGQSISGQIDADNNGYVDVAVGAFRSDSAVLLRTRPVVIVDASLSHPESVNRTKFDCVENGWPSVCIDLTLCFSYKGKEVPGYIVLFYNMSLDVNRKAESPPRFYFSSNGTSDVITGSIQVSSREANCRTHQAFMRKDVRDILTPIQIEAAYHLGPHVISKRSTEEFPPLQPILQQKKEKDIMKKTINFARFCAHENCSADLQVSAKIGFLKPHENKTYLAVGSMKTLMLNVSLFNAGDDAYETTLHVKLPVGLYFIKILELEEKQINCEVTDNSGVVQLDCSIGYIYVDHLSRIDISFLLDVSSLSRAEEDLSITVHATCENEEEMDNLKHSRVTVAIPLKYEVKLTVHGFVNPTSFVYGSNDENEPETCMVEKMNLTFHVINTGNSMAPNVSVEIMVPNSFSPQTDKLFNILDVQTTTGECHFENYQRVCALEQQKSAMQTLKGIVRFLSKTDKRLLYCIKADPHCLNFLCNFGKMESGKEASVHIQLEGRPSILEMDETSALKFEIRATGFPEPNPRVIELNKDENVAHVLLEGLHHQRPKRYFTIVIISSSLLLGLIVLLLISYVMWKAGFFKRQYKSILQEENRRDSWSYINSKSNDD
AGP1 TOR yeast = modulators of TOR pathway AGP1-GFP in S. cerevisiae; S. cerevisiae AGP1-GFP multiplex flow cytometry, 3 h; GFP as percent of DMSO wells; GFP response vs DMSO, % at 10 µM; hit rate 0.02% among 320,000;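 active = GFP response relative to DMSO above a set limit, near screen average plus 3 SD, cut at about 150% in these data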;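 also: median GFP channel fluorescence of the gated AGP1 strain per well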
RPL19A-GFP yeast = alters RPL19A-GFP fluorescence in TOR pathway yeast screen | AID 2025 | percent response vs DMSO, % at 10 µM | hit rate 0.3% among 330,000 | S. cerevisiae RPL19A-GFP strain, flow cytometry, 3 h; stronger effect = lower value;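 active = percent response vs DMSO below 50%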;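 also: median channel GFP fluorescence of the barcoded RPL19A-GFP strain; ratio of sample median GFP to plate DMSO average so 100% = DMSO; lower means less RPL19A-GFP as with rapamycin TOR inhibition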
LAP4 cherry2 = yeast LAP4-GFP modulation, second cherry pick; shares compounds with LAP4 TOR yeast; S. cerevisiae LAP4-GFP strain, flow cytometry GFP, 3 h; GFP response vs DMSO, % at 10 µM; hit rate 20% among 590; AID 2621;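 active = GFP signal as percent of the solvent control above about 150%, meaning raised reporter expression, limit read from the data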;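 also: ratio of well median GFP fluorescence to plate DMSO mean so 100% = DMSO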
MEP2 cherry2 = reconfirmed MEP2-GFP TOR pathway modulator in yeast. shares compounds with LAP4 TOR yeast. S. cerevisiae MEP2-GFP strain, flow cytometry GFP, 3 h. GFP response vs DMSO, % at 10 µM. hit rate 10% among 590;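 active = GFP signal above 150% of the solvent control wells, that is a rise of more than half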;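 also: median channel GFP fluorescence of all gated yeast cells per well; ratio of median GFP to plate DMSO average so 100% = DMSO level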
RPL19A-GFP pick2 = yeast RPL19A-GFP TOR reporter modulation, second cherry pick; GFP response vs DMSO, % at 10 µM; shares compounds with LAP4 TOR yeast; S. cerevisiae RPL19A-GFP strain, flow cytometry GFP, 3 h; stronger effect = lower value; 100% means same as DMSO wells; hit rate 3% among 590;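 active = under 65% GFP response relative to DMSO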;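 also: median GFP channel fluorescence per well over the all cells gate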
CIT2 GFP CP2 = second confirmation of modulators of TOR reporter CIT2-GFP in yeast; shares compounds with LAP4 TOR yeast; S. cerevisiae CIT2-GFP strain, flow cytometry GFP, 3 h; DMSO control wells read 100%; GFP response vs DMSO, % at 10 µM; hit rate 8% among 590; AID 2624;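 active = GFP response vs DMSO above about 150%, limit read from the data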;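 also: median green fluorescence per well over all gated yeast cells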
AGP1-GFP pick2 = yeast AGP1-GFP TOR reporter modulation, second cherry pick; shares compounds with LAP4 TOR yeast; S. cerevisiae AGP1-GFP strain, flow cytometry GFP, 3 h; percent response vs DMSO, % at 10 µM; 590 tested, under 10 active;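 active = over 150 percent of DMSO response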;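 also: median GFP channel fluorescence over all cells without mother daughter split; sample median GFP divided by mean DMSO control so 100% equals DMSO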
Yeast autofluor = counter-screen for compound autofluorescence in yeast s288c cells | shares compounds with LAP4 TOR yeast | S. cerevisiae s288c, 520 nm autofluorescence, flow cytometry, 3 h; stronger effect = higher value; zero means same as solvent-only cells | fluorescence change (kMESF span) at 33 µM | 610 tested, under 10 active | AID 2757;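 active = fluorescence span over the dose series, or activity score, above about 33, limit read from the data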
s288c autofl DR = TOR screen hit shows autofluorescence in yeast s288c. 110 tested, under 10 active. AID 488829. S. cerevisiae s288c parental, compound autofluorescence, flow cytometry, 3 h. shares compounds with LAP4 TOR yeast. fluorescence change (span) at 33 µM;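 active = fluorescence change span, or the activity score built from it, above 25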
TORC1 bypass gr = compounds blocking wildtype yeast growth but not TORC1 bypass cells; shares compounds with LAP4 TOR yeast; S. cerevisiae BY4741 spot growth rating, 48-72 h; stronger effect = lower value; growth rating (0-3) at 30 µM; 120 tested, under 10 active;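 active = growth rating at most 1 for wild type yeast while the TORC1 bypass strain still grows fully, rated 3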
Starred values were filed as active, the others as inactive; . = no result given; [ ] = dose if it differs, or a comment. Hits are enriched below; roughly 1.1% of the tested compounds scored in any of these assays.

SMILES	CIT2 TOR yeast	LAP4 TOR yeast	MEP2 TOR yeast	VLA-4 inh	AGP1 TOR yeast	RPL19A-GFP yeast	Yeast autofluor	others
O=C(Nc1ccc(Cl)cc1Cl)c1cccc(N2C(=O)C=CC2=O)c1	87	184*	102	49	90	64	1.5
CCOC(=O)c1c(C)oc2c1c(C(c1ccncc1)N1CCOCC1)c(O)c1ccccc12 (centres undefined)	92	185*	93	8	.	89	2.6
COc1ccc(C)c2sc(N(CCCN(C)C)C(=O)c3ccc4c(c3)OCCO4)nc12	114	98	104	-21	107	101	.
Cc1c(NC(=O)C(C)Sc2n[nH]c(N)n2)c(=O)n(-c2ccccc2)n1C (centres undefined)	170*	196*	648*	24	149	57	.	LAP4 cherry2=97;MEP2 cherry2=105;RPL19A-GFP pick2=101;CIT2 GFP CP2=109;AGP1-GFP pick2=102
CN(C(=O)COC(=O)/C=C/c1cccs1)C1CCCCC1	101	89	98	-4	101	98	.
CC(C)c1cc(-c2cc(C(=O)NCc3ccccc3)on2)nc(NCC2CC2)n1	63	144	92	-14	80	91	.	LAP4 cherry2=117;MEP2 cherry2=103;RPL19A-GFP pick2=96;CIT2 GFP CP2=109;AGP1-GFP pick2=100
O=C1ON=C(c2ccccc2)/C1=C/c1ccc(-c2ccccc2[N+](=O)[O-])o1	88	179*	91	29	86	86	0.6	LAP4 cherry2=150*;MEP2 cherry2=117;RPL19A-GFP pick2=100;CIT2 GFP CP2=106;AGP1-GFP pick2=98
CCCOc1ccc(C(=O)NNC(=S)NC(=O)c2ccccc2)cc1	100	152*	94	29	113	108	1
COC(=O)CCS(=O)(=O)c1nc(-c2ccccc2)cc(C(F)(F)F)n1	102	156*	183*	28	149	101	1	s288c autofl DR=0.08;TORC1 bypass gr=3
N#Cc1ccccc1OCC(=O)OCC(=O)Nc1ccc2c(c1)OCO2	100	105	101	15	103	96	.
O=C(NOC(=O)c1ccccc1)c1ccccc1	79	164*	102	6	65	93	2.3
CCOC(=O)CSC1=NC(=O)/C(=C\c2ccc(Cl)cc2)S1	73	184*	87	21	83	94	0.21	s288c autofl DR=0.16;TORC1 bypass gr=3
Cc1c(NC(=O)C(c2ccccc2)c2ccccc2)cccc1C(=O)O	96	110	97	0	103	102	.
CC(=O)Nc1ccc(NC(=O)CNC(=O)c2sc3ccccc3c2Cl)cc1	97	100	102	-6	111	101	.
O=C(N/N=C/c1ccccc1)c1ccco1	102	119	98	8	108	98	.
Cc1c(C)c2cccnc2c2ncccc12	80	183*	89	17	69	90	.	LAP4 cherry2=118;MEP2 cherry2=133;RPL19A-GFP pick2=97;CIT2 GFP CP2=117;AGP1-GFP pick2=99
CCC(=O)Nc1cccc(-c2ccc(N3CCC(C)CC3)nn2)c1	102	106	100	11	107	104	.
COc1cc(S(=O)(=O)NCc2ccc(F)cc2)ccc1-n1cnnn1	101	86	94	11	96	99	.
CCc1noc(C)c1C(=O)Nc1ccccc1C(C)(C)C	98	95	103	10	99	95	.
O=C(O)c1ccn2c(C(=O)c3ccccc3)c(-c3ccccc3)cc2c1	94	156*	90	-7	97	99	0.51
CCc1ccc2c(c1)/C(=C/C(=O)c1cccs1)C(=O)N2	76	169*	95	21	80	81	0.11
Cc1cccc(NC(=O)COC(=O)C2C3CC4OC(=O)C2C4C3)c1C (centres undefined)	103	100	93	-10	100	99	.
Cc1cc(-c2onc(C)c2C(=O)N/N=C/c2ccccc2)no1	104	109	98	6	105	94	.
CCNC(=O)/C(C#N)=C/c1c(N2CCCCCC2)nc2ccccn2c1=O	101	94	109	4	104	106	.
COc1ccc(C(=O)NC(=S)NNC(=O)c2cnccn2)cc1OC	95	155*[may fluoresce green]	105	4	79	97	0.51	LAP4 cherry2=168*;MEP2 cherry2=155*;RPL19A-GFP pick2=103;CIT2 GFP CP2=127;AGP1-GFP pick2=90
Cc1cc(C)c2c(c1)/C(=C/C(=O)c1ccc(Br)s1)C(=O)N2	110	106	110	40	113	109	-0.1
O=C1C=CC(=O)N1c1ccc(O)cc1	92	185*	85	5	94	90	3
CC(C)(C)c1cc(C(c2cccnc2)N2CCN(CCO)CC2)cc(C(C)(C)C)c1O (centres undefined)	95	161*	99	50*	83	89	24
COc1ccc(-c2cccc(NC(=O)COc3ccc(Cl)cc3)c2)nn1	102	93	106	4	98	107	.
Cc1ccc(C(=O)O/N=C(\N)Cc2cccs2)c(Cl)c1	129	232*	108	-13	54	87	0.9

Compound activity deposited in PubChem by NMMLSC.
